± gives the standard deviation.

In the assay the test system is EfPiwi piRISC loaded with L1MC piRNA (26 nt). The assay is described as follows: pre-steady-state target cleavage rate (min^-1); auxiliary factor: 500 nM Ephydatia muelleri Gtsf1; guide: L1MC piRNA 5'p-UAACUAAAUACUAUGCAAGCUGUAGG; MIWI and MILI are mouse PIWI proteins and EfPiwi is from a freshwater sponge; tags in brackets are library labels; higher = faster piRNA-guided slicing of the target. Put shortly:
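With or without 500 nM GTSF1 partner protein, 1 nM active affinity-purified piRISC carrying one synthetic guide was mixed with 0.1 nM transcribed, DNA-blocked target RNA library in HEPES–potassium acetate buffer at 33 °C for 0–8 or 0–960 min. Uncleaved targets were sequenced and normalised to depth and to weakly complementary targets, three trials were pooled, and k3 was capped at 0.0001 min^-1. The pre-steady-state cleavage rate came from a burst-and-steady-state fit.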
On to UCCUCCUCACAGCUUGCAUAGUAUUUAGUUA, for which the “pre-steady-state target cleavage rate” value stood at 0.191 ± 0.046.

With UCCUGGUUCAGCUUGCAAAGUAUUUAGUUA, the “pre-steady-state target cleavage rate” value came to 0.0681 ± 0.019.

Regarding UCCUCCAACAGCUAGCAUAGUAUUUAGUUA, the “pre-steady-state target cleavage rate” value came to 0.00798 ± 0.0027.

With UCCUGGUACAGCUAGCAUAGUAUUAAGUUA, the “pre-steady-state target cleavage rate” value was found to be 0.00476 ± 0.0024.

Consider UCCUGCUACUCCUUGCAUAGUAUUUAGUUA, for which the “pre-steady-state target cleavage rate” value came out at 0.0106 ± 0.004.

Regarding UCCUGGAACAGUUUGCAUAGUAUUUAGUUA, the “pre-steady-state target cleavage rate” value amounted to 0.0565 ± 0.013.

As to UCCUGGAUGUCGUAGCAUAGUAUUUAGUUA, the “pre-steady-state target cleavage rate” value is 0.00385 ± 0.0025.

In the case of UCCUCCUAAAGCUUGCAUAGUAUUUAGUUA, the “pre-steady-state target cleavage rate” value was found to be 0.00604 ± 0.0023.

Consider UCCUGGAUGAGCUUGCAUAGUAUUUAGUUUA, for which the “pre-steady-state target cleavage rate” value is 0.0215 ± 0.0067.

On to UCCUGCUACAGUCUUGCAUAGUAUUUAGUUA, for which the “pre-steady-state target cleavage rate” value was determined as 0.00684 ± 0.0025.

Take UCCUGGAACAGCUUGCUUAGUAAUUAGUUA: the “pre-steady-state target cleavage rate” value turned out to be 0.00639 ± 0.0027.

As to UCCUGGAUCUGCUUGCAUACUAUUUAGUUA, the “pre-steady-state target cleavage rate” value came to 0.00859 ± 0.0023.

Regarding UCCUGCUACAGCUUUCAUAGUAUUUAGUUA, the “pre-steady-state target cleavage rate” value worked out at 0.00701 ± 0.0022.

For UCCUGGAUGAGGAUGCAUAGUAUUUAGUUA, the “pre-steady-state target cleavage rate” value is 0.00336 ± 0.0024.

As to UCCUGGUACAGUUGCAUAGUAUUUAGUUA, the “pre-steady-state target cleavage rate” value amounted to 0.0124 ± 0.0051.

As to UCCUGGAACAGCUACCAUAGUAUUUAGUUA, the “pre-steady-state target cleavage rate” value came to 0.00309 ± 0.0026.

For the origin of these results see the supplement of paper PMC10338343.
